Inconclusive results are not listed. A number with no mark means an inactive call. Calls of active or inactive are those of the source. The call rests on the fitted dose curve; in most records, active means well fitted cell-killing curve with a large enough effect; inconclusive means small, poorly fitted or top-dose-only effect; inactive means flat fitted curve, though single readings scatter. Numbered stars: 1 amine (or outer) side, 2 acyl side, 3 side chain; on linkers, the order of the positions; unused ones are H or OH. Bridge positions count the residues as written; N and C are the ends. Square brackets hold non-standard residues; d marks the D form. Peptide text beside a SMILES is read from it. I, II: the chains in the order shown. Actinocin(9to1) = Cc1c2oc3c(C)ccc(C(=O)[*:1])c3nc-2c(C(=O)[*:2])c(N)c1=O; NMeV = CN[C@H](C(=O)O)C(C)C; Sar = CNCC(=O)O
Potency means the concentration at half of the fitted maximal effect.

This test can be described thus: Cell Viability - LYMP1-002 - Assay at 40 hr (AID 994). Further: nearly all actives have a fitted effect of over 60% in size.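 On viability change, negative = cytotoxic: 0% = DMSO only and full inhibition = 92 µM tetraoctylammonium bromide.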 As to conditions: LYMP1-002 lymphoblastoid cell viability; series mostly up to 92.2 µM; viability change, negative = cytotoxic: at the top concentration. The method in brief:
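Cells are plated at 2500 per well and rested 5 hr at 37 C. Compounds are added and incubated 40 hr at 37 C. CellTiter-Glo reagent is added for 30 min at room temperature before luminescence is read.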
Turning to `Oc1c(I)cc(Cl)c2cccnc12`, the Potency was 50.1 µM (active). For `O=C(O)CCCCC(=O)O`, the “viability change, negative = cytotoxic” value was -0.778%. `CC(C)(C)CC(C)(C)c1ccc(OCCOCC[N+](C)(C)Cc2ccccc2)cc1`: the Potency is 39.8 µM (active).

Consider `CC(=O)Oc1ccc(C(c2ccc(OC(C)=O)cc2)c2ccccn2)cc1`, for which the “viability change, negative = cytotoxic” value was -7.92%. With `Nc1ccc(C(=O)O)cc1`, the “viability change, negative = cytotoxic” value is -1.76%.

In the case of `O=c1ccc2ccccc2o1`, the “viability change, negative = cytotoxic” value was 2.16%. Consider `CN(C)/N=N/c1nc[nH]c1C(N)=O`, for which the “viability change, negative = cytotoxic” value was 0.763%.

Regarding `C=CCc1ccc(O)c(OC)c1`, the “viability change, negative = cytotoxic” value is -2.84%. Still for that read-out and setting: the result for `CC/C(=C(/CC)c1ccc(O)cc1)c1ccc(O)cc1` reads -27.8%. Take `COc1cccc2c1C(=O)c1c(O)c3c(c(O)c1C2=O)C[C@@](O)(C(C)=O)C[C@@H]3O[C@H]1C[C@H](N)[C@H](O)[C@H](C)O1`: the Potency is 1 µM (active). As to `Cc1c2oc3c(C)ccc(C(=O)N[C@@H]4C(=O)N[C@H](C(C)C)C(=O)N5CCC[C@H]5C(=O)N(C)CC(=O)N(C)[C@@H](C(C)C)C(=O)O[C@@H]4C)c3nc-2c(C(=O)N[C@@H]2C(=O)N[C@H](C(C)C)C(=O)N3CCC[C@H]3C(=O)N(C)CC(=O)N(C)[C@@H](C(C)C)C(=O)O[C@@H]2C)c(N)c1=O` (I: T[dV]P[Sar][NMeV] / II: T[dV]P[Sar][NMeV]; ester I:1-I:C, II:1-II:C; linker I:N-II:N via Actinocin(9to1)), the Potency is 0.0032 µM (active). On the same count and under the same terms, the same measure for `Oc1c(Cl)cc(Cl)cc1Sc1cc(Cl)cc(Cl)c1O`: 50.1 µM (active); for `NC(=NCCCCCCN=C(N)/N=C(\N)Nc1ccc(Cl)cc1)/N=C(\N)Nc1ccc(Cl)cc1`: 39.8 µM (active).

For the origin of these results see PubChem BioAssay (NCATS).
